# Assay outcomes (PubChem BioAssay)
# TIM10 inh – inhibits growth of TIM10 yeast strain. S. cerevisiae TIM10 strain growth, BacTiter-Glo luminescence, 24 h. inhibition, % at 10 µM. 1.4% of 330,000 active. AID 463195;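 active = inhibition of 40% or more at the single tested concentration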;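 note: wild-type TIM10 isogenic control strain grown at permissive 25 °C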
# SKKanGAS inh – inhibitors of SKKanGAS S. pyogenes growth in kanamycin (SK-promoter or general growth effect). BacTiter-Glo, 6 h. inhibition, % at 7.5 µM. 1.3% of 300,000 active. AID 1662;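 active = mean replicate score, as percent of positive control median, at least 50; inconclusive = mean below 50 but one replicate at or above 50; inactive = mean and every replicate below 50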;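 note: strain carries kanamycin resistance gene driven by streptokinase promoter and grows in 40 µg/ml kanamycin; loss of luminescence reflects streptokinase promoter inhibition or plain growth inhibition; 0% = median of DMSO wells and 100% = positive control at its reference dose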
# PfHsp90 yeast 2 – growth inhibition of yeast expressing Plasmodium Hsp90; S. cerevisiae expressing PfHsp90, BacTiter-Glo ATP, 48 h; yeast lacking PDR1 and PDR3 efflux regulators; inhibition, % at 9.4 µM; 0.32% of 310,000 active;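 active = every replicate shows inhibition above about 80%, whatever the replicate mean, limit read from the data; inconclusive = mean inhibition reaches the set limit but some replicate falls short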;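 note: 0% = DMSO neutral controls and 100% = 20 µM radicicol positive controls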
# V-ATPase pHluor – yeast V-ATPase proton transport regulation by pHLuorin | S. cerevisiae, pHLuorin cytosolic pH fluorescence | AID 504577 | 0.37% of 350,000 active | response, % at 10 µM; in the data active = response mostly above about 7.3%, no sharp cut-off; inactive = mostly below about 5.4%; note: actives read high
# tim10-1 inh – inhibits growth of tim10-1 mutant yeast; 2.2% of 330,000 active; S. cerevisiae tim10-1 ts strain growth, BacTiter-Glo, 24 h; inhibition, % at 20 µM;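 active = inhibition of at least 40%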;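 note: mutant grown at 25 °C; 0% = DMSO wells with yeast and 100% = wells holding no yeast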
# tim23-1 inh – growth inhibitors of tim23-1 mutant yeast; S. cerevisiae tim23-1 growth, BacTiter-Glo luminescence, 24 h; inhibition, % at 20 µM; 1.3% of 330,000 active; AID 463212;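 active = growth inhibition of the mutant yeast at or above 50%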;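 note: temperature-sensitive mutant grown at 25 °C; plate controls were DMSO-treated mutant yeast for no effect and medium wells lacking yeast for full effect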
# * marks the source's active call; other numbers are inactive results; ? = inconclusive; . = no result shown. Compounds with a hit are over-represented: about 4.6% of the library has one in this group of screens.
SMILES,TIM10 inh,SKKanGAS inh,PfHsp90 yeast 2,V-ATPase pHluor,tim10-1 inh,tim23-1 inh
CC(=O)c1ccc(C(=O)Nc2nnc(-c3ccc(Cl)cc3)o2)cc1,5,91*,-1,-4,16,7
COC(=O)C(Nc1nccs1)(OC)C(F)(F)F (stereo not drawn),13,-24,4,17*,1,4
O=C1C2ON(c3ccccc3)C(c3ccccc3F)C2C(=O)N1c1ccccc1 (stereo not drawn),2,4,-21,5,19,15
COC(=O)c1ccc(CSc2nc3ccccc3s2)o1,7,-5,1,-4,10,10
COc1ccc(N2C(=O)CC(N3CCCCC3)C2=O)cc1 (stereo not drawn),-4,-16,-33,-1,10,25
CN(c1ccccc1)S(=O)(=O)c1ccc(NC(=O)c2ccco2)cc1,28,2,0,2,33,44
O=C(CCl)N1c2ccccc2OCC1c1ccccc1 (stereo not drawn),28,3,-34,2,39,46
COc1ccc(C(C)=O)cc1COc1cc(C)c(Cl)c(C)c1,0,50*,-16,11,2,-1
CCOC(=O)c1c(C)[nH]c(C(=O)CSc2ccccc2)c1C,-7,1,14,14*,18,11
CCOC(=O)N1CCC(NC(=O)c2ccc3c(c2)N=C(CC)c2cc(C)ccc2S3)CC1,16,33,-13,0,19,21
CCN(c1cccc(C)c1)c1nc2ccsc2c(=O)s1,14,22,.,-6,0,15
O=C(Cn1cnc2ccccc21)N/N=C/C(Br)=C/c1ccccc1,-13,1,-41,1,-22,-35
O=[N+]([O-])c1cccc(/C=N/NC2=NCCCCC2)c1,4,-4,9,-2,-11,5
CSc1ccccc1NC(=O)C1CC(c2ccccc2Cl)=NO1 (stereo not drawn),14,7,25,-1,12,37
C[N+](C)(C)C[C@H](O)CC(=O)[O-],0,0,3,-2,5,11
CCCCNc1nc(N)nc(-c2cc(Cl)ccc2O)n1,-69,1,104*,-5,27,21
O=S(=O)(Nc1c(S(=O)(=O)c2ccccc2)c2nc3ccccc3nc2n1C1CCCCC1)c1ccccc1,.,91*,-55,-7,.,.
CCCCNC(=O)c1sc(=S)n2c1[nH]c(=O)c1ccccc12,20,54*,-1,-2,39,27
COc1ccc(C(=O)NCC(C)(C)N2CCOCC2)cc1S(=O)(=O)N1CCCC1,-11,.,-1,2,-8,-9
c1ccc(-c2nnc(OCc3cccnc3)c3ccccc23)cc1,-64,-3,18,-1,-16,0
O=C1CCCN1CCC1CCN(C2CC(=O)N(c3ccc(Cl)cc3)C2=O)CC1 (stereo not drawn),32,-6,102*,0,36,39
Cc1ccc(NC(=O)Nc2ccc3c(c2)C(=O)OC3)cc1Cl,-5,-2,-10,-9,-8,-14
COc1ccc(/C=C(\C#N)C(=O)C(C)(C)n2cncn2)cc1,8,-10,10,0,9,7
CC(C)(C)C(=O)NC(=S)NNC(=O)c1sc2ccccc2c1Cl,-4,100*,99*,-1,-59,21
CN(c1ccccc1)S(=O)(=O)c1ccc(C(=O)Nc2nnc(-c3ccc(F)cc3)o2)cc1,30,103*,.,.,30,6
SMILES,TIM10 inh,SKKanGAS inh,PfHsp90 yeast 2,V-ATPase pHluor,tim10-1 inh,tim23-1 inh
CCCOc1ccc(C(=O)NC(=S)N2CCN(c3cc4c(cc3F)c(=O)c(C(=O)O)cn4CC)CC2)cc1,-2,91*,19,0,9,-17
CC(=O)O[C@]1(C(C)=O)CCC2C3C=C(C)C4=CC(=O)CC[C@]4(C)C3CC[C@@]21C (stereo partly drawn),2,1,-7,4,26,33
O=c1cc(CSc2nc3ccccc3[nH]2)c2ccccc2[nH]1,7,-3,7,-6,-4,17
CCCCN(CCCC)S(=O)(=O)c1c(C)[nH]c(=O)[nH]c1=O,-6,7,-25,-3,1,-1
c1ccc(CSc2ncnc3c2oc2ccccc23)cc1,18,52*,-6,-3,23,8
N/C(Cc1ccc(Cl)cc1)=N\OC(=O)CCc1ccccc1,.,.,.,-1,.,.
CCC(CC)c1nnc(NC(=O)c2ccc3ccccc3n2)s1,33,79*,-6,0,33,33
CC(C)c1ccc(-c2nc(N3CCCC3)nc3n[nH]c(N)c23)cc1,12,53*,13,-2,7,10
COc1ccc2c(c1)nc(SCC(O)c1ccccc1)n2C (stereo not drawn),17,-3,.,12,26,-2
CCC(=O)O[C@@H]1CC(=O)O[C@H](C)CC=CC=C[C@@H](O)[C@H](C)C[C@H](CC=O)[C@H](O[C@H]2O[C@H](C)[C@@H](O[C@H]3C[C@@](C)(O)[C@@H](OC(=O)CC)[C@H](C)O3)[C@H](N(C)C)[C@H]2O)[C@H]1OC,.,110*,.,.,.,.
COc1ccc(N(C(=O)c2ccncc2)S(=O)(=O)c2ccccc2)cc1,-51,1,194*,2,-56,-191
CCCCn1c(O)c(C(CC)=Nc2ccc3c(c2)CCC3)c(=O)[nH]c1=O,31,53*,-3,1,12,4
COc1ccc(C2CC(c3cccs3)=NN2C(=O)CSc2nc3c(cnn3-c3ccccc3)c(=O)[nH]2)cc1 (stereo not drawn),-12,64*,5,0,-16,0
CC(C)(C)S(=O)(=O)N1C[C@@H]2C(=CC[C@H]3C(=O)N(c4ccccc4)C(=O)[C@@H]23)[C@@H]1CCO,.,.,13,-2,.,.
Cc1ccccc1C(=O)/C(C#N)=N/Nc1c(C)n(C)n(-c2ccccc2)c1=O,.,66*,4,0,.,.
CN1CCN(c2c(F)cc3c(=O)c(C(=O)O)cn4c3c2OCN4C)CC1,-10,104*,-5,2,3,-3
COc1cccc(/C=N/NC(=O)c2cc(-c3cccn3C)n[nH]2)c1,-4,4,-6,-6,-6,13
Cc1cc(/C=c2\sc3nc4ccccc4n3c2=O)c(C)n1-c1ccc(C(=O)O)cc1,.,34,112*,0,.,.
O=C(O)COc1ccccc1/C=C1\C(=O)Nc2ccc(Br)cc21,9,-6,35,-2,13,8
CC(=O)NNc1nc(-c2ccccc2)c2cc(Br)ccc2n1,11,0,.,2,10,-24
Cc1cc(C(=O)NC2CCCc3c2cnn3-c2ccc(C(C)(C)C)cc2)n[nH]1 (stereo not drawn),11,5,-51,1,32,30
COc1ccc(C2=NOC(C(=O)Nc3ccc(C(C)=O)cc3)C2)cc1OC (stereo not drawn),6,-4,-17,1,21,-2
COc1cc(/C=C2\SC(=Nc3ccccc3)N(CCc3c[nH]c4ccccc34)C2=O)ccc1OC(C)C(=O)O (stereo not drawn),15,54*,1,2,38,16
CCN1CCN(Cc2c3ccccc3cc3ccccc23)CC1,-10,-2,-4,-5,4,-12
CCOC(=O)c1cnc(-n2nc(C)cc2C)nc1Oc1ccc(C(=O)OC)cc1,-57,-5,.,0,-39,-8
